# Assay results published in publication PMC4552634, “A New Set of Chemical Starting Points with Plasmodium falciparum Transmission-Blocking Potential for Antimalarial Drug Discovery” (PLoS ONE, 2015).
# About 3,200 (25%) of roughly 13,000 compounds showed an effect of 50% or more. The list shows a part of the results.
# Tested on: P. falciparum stage V gametocytes
# Design: BacTiter-Glo ATP luminescence viability of purified stage V gametocytes in 384-well plates, per cent inhibition versus DMSO
# Settings: 48 h, 5 µM; inhibitor
row,SMILES,% Inhibition
1,COc1ccc(-c2nc(NC(=O)CSc3ccc([N+](=O)[O-])cc3)sc2C)cc1 [TCMDC-124323],91.56%
2,CCn1c(-c2nonc2N)nc2c(C#CC(C)(C)O)ncc(OCCNCCc3ccc(OC)cc3)c21 [TCMDC-136364],100.7%
3,Cn1cc(C2CCN(CCCCNC(=O)c3ccc(-c4ccc(C(F)(F)F)cc4)c(CO)c3)CC2)c2ccccc21 [TCMDC-138748],65.02%
4,OC(CN(Cc1ccccc1)Cc1ccccc1)Cn1c2ccc(Cl)cc2c2cc(Cl)ccc21 (stereo not drawn) [TCMDC-125720],14.45%
5,CCOc1cc(C(=O)Nc2cccnc2)cc(Br)c1OCCC(C)C [TCMDC-123549],16.86%
6,CCCc1c(Cl)cc(CNCCCNc2nc3ccncc3[nH]2)cc1Cl [TCMDC-140509],47.86%
7,c1cc(CN2CCN(CCN3CCOCC3)CC2)cc(-c2ccc(-c3nc4ccccc4[nH]3)cc2)c1 [TCMDC-133939],-22.81%
8,Cc1[nH]c(C)c(-c2ccc(OCc3cc(F)cc(F)c3)nc2)c(=O)c1Cl [TCMDC-135676],67.03%
9,O=C(Nc1ccc(-c2cccc(-c3nc4ccccc4[nH]3)c2)cc1)Nc1ccc2c(c1)OCO2 [TCMDC-133168],-6.536%
10,CC(C)(C)c1ccc(NC(=O)c2cccc(CN3CCCN(CC4CCCCC4)CC3)c2)cc1 [TCMDC-135980],-75.44%
11,COc1cc2ncnc(Nc3ccc(OCc4ccccc4)c(C(F)(F)F)c3)c2cc1OC [TCMDC-131921],4.607%
12,COc1cc2nc(N(C)C)nc(Nc3ccc(OCc4ccccc4)cc3)c2cc1OC [TCMDC-137183],59.63%
13,O=c1cc(NCCCCNCc2ccc(Br)c(Br)c2)[nH]c2ccccc12 [TCMDC-139308],-72.79%
14,Fc1ccccc1CNc1ncc(-c2ccsc2)c(-c2nccs2)n1 [TCMDC-125366],77.55%
15,O=C(Nc1cccc(F)c1)N(Cc1ccc(-c2cccc(CN3CCNCC3)c2)cc1)C1CCN(Cc2ccccc2)CC1 [TCMDC-139638],105.9%
16,Nc1c2ccccc2nc2cc(C(F)(F)F)ccc12 [TCMDC-142006],51.79%
17,Cc1cccc(C(O)CNc2ccnc(Nc3cccc(-c4csc(C)n4)c3)n2)c1 (stereo not drawn) [TCMDC-136568],-28.27%
18,Cc1cccc2nc(-c3ccc(-c4ccc(CNCc5ccc(S(C)(=O)=O)cc5)cc4)cc3)[nH]c12.O=C(O)C(F)(F)F [TCMDC-132905],55%
19,CN1CCCN(Cc2cccc(-c3cccc(NC(=O)c4ccc(C#N)cc4)c3)c2)CC1 [TCMDC-132655],11.69%
20,COc1ccc(CNC(=O)NC2CCN(c3ccnc(Nc4cc(OC)c(OC)c(OC)c4)n3)C2)cc1 (stereo not drawn) [TCMDC-133619],-40.46%
21,O=C(NCCCCCN1CCC(c2c[nH]c3ccccc23)CC1)Nc1ccc(I)cc1 [TCMDC-139165],-24.33%
22,Cc1cc(N2CCCN(CC3CCCCC3)CC2)nc(Nc2ccc(Br)cc2)n1 [TCMDC-137133],-10.88%
23,CCCCN(CCCC)CCCCNc1c2ccc(Cl)cc2nc2ccc(OC)cc12 [TCMDC-137460],99.56%

row,SMILES,% Inhibition
1,c1ccc(CNCc2cccc(-c3cccc(-c4nc5ccccc5[nH]4)c3)c2)cc1 [TCMDC-132698],-20.89%
2,CC(Cc1ccc(CSC(C)C)cc1)NCC(O)c1cccc(Cl)c1 (stereo not drawn) [TCMDC-131525],23.17%
3,Cc1ccc2nc(/C=C/c3cccc4cc[nH]c34)[nH]c2c1 [TCMDC-138896],83.23%
4,Oc1ccc(CN2Cc3ccccc3OC3(CCN(Cc4c[nH]c5cnccc45)CC3)C2)cc1 [TCMDC-133377],0.4377%
5,COCCCNc1sc(S(=O)(=O)c2ccccc2)nc1S(=O)(=O)c1ccc(Cl)cc1 [TCMDC-124764],-6.212%
6,Cc1cc(C(=O)CN2C(=O)NC3(CCCc4ccccc43)C2=O)c(C)n1Cc1ccc(F)cc1 (stereo not drawn) [TCMDC-125057],-27.15%
7,CC(C)[C@H](NCC(=O)c1ccccc1)C(=O)O [TCMDC-131333],52.78%
8,COCCN1CCC(N(Cc2ccc(-c3ccc(OC(F)(F)F)cc3)cc2)C(=O)Cn2c(CCc3cccc(F)c3F)cc(=O)c3ccccc32)CC1 [TCMDC-136001],86.7%
9,CCCN1CCC=C(c2cccc(Nc3nccc(Nc4cc(OC)ccc4C)n3)c2)C1 [TCMDC-138668],37.96%
10,COc1ccccc1-c1csc(C(=O)NCC2CCN(Cc3ccc(C(C)(C)C)cc3)C2)c1 (stereo not drawn) [TCMDC-134511],-88.72%
11,Cc1cccc2[nH]c(-c3ccc(-c4cccc(CNCCCNS(C)(=O)=O)c4)cc3)nc12 [TCMDC-133082],-3.877%
12,CCN1CCC(N(Cc2ccc(-c3ccc(C(F)(F)F)cc3)cc2)C(=O)Cn2c(CCc3cccc(F)c3F)cc(=O)c3ccccc32)CC1 [TCMDC-141119],110.1%
13,CN1CCN(CC(=O)Nc2cccc(-c3ccc(-c4nc5ccc(C(F)(F)F)cc5[nH]4)cc3)c2)CC1 [TCMDC-136984],-3.609%
14,CN(C)Cc1cccc(-c2ccc(NC(=O)c3ccc4c(=O)n(CC5CCCO5)cnc4c3)cc2)c1 (stereo not drawn) [TCMDC-132365],80.9%
15,O=C(Cc1cccc(Cl)c1)Nc1cccc(-c2c[nH]c3nc(Nc4ccccc4)ncc23)c1 [TCMDC-134679],29.34%
16,COc1cc(NC(=O)/C=C/c2ccccc2Cl)cc(OCCN2CCC(O)(c3ccccc3)CC2)c1 [TCMDC-140934],-1.317%
17,COc1ccc2ncc(F)c(CCN3CC(O)C(CNCc4ccc5c(n4)NC(=O)CS5)C3)c2c1 (stereo not drawn) [TCMDC-136187],16.49%
18,CC1(C)CN2CCCC2c2cc(NC(=O)/C=C/c3ccccc3Cl)ccc21 (stereo not drawn) [TCMDC-139348],26.85%
19,Nc1nc(N)c2c(ccc3c2ccn3CCCC(F)(F)F)n1 [TCMDC-138622],32.41%
20,O=C(COc1cnc2ccccc2n1)Nc1ccccc1Sc1ccc(Cl)cc1 [TCMDC-124892],99.33%
21,N#CCCN1CCN(Cc2ccc(-c3cccc(-c4nc5ccc(F)cc5[nH]4)c3)cc2)CC1 [TCMDC-133845],7.403%
22,C=CCc1cc(Cc2cnc(N)nc2N)c2ccc(C)nc2c1O [TCMDC-137628],-3.473%
23,OC(CNCc1ccccc1OCc1ccccc1)c1cccc(Br)c1 (stereo not drawn) [TCMDC-140734],51.74%

row,SMILES,% Inhibition
1,Nc1nc2c(ncn2OC[C@H](CO)OCP(=O)(O)O)c(=O)[nH]1 [TCMDC-131639],4.722%
2,COc1cc(-n2cnc3cc(-c4ccc(Cl)cc4)sc3c2=O)ccc1OCCN1CCC(c2cccc(NC(C)=O)c2)CC1 [TCMDC-138930],71.5%
3,CC(C)[C@H](NC(=O)c1ccc(O)c(-c2ccc(Cl)c(Cl)c2)c1)C(=O)NCCN1CCOCC1 [TCMDC-140850],-3.222%
4,O=C(/C=C/c1ccccc1Cl)Nc1ccc(Br)c(OCCN2CCN(CCN3CCCC3)CC2)c1 [TCMDC-140961],38.25%
5,CNC(=O)c1cnc(Nc2ccc3[nH]c(=O)[nH]c3c2)nc1Nc1cccc(OC(C)C)c1 [TCMDC-141390],-16.36%
6,COc1cc(C(=O)N2CCOC(CCN3CCC4c5ccccc5CC43)(c3ccc(Cl)c(Cl)c3)C2)cc(OC)c1OC (stereo not drawn) [TCMDC-135567],-73.24%
7,O=C(O)C(F)(F)F.OC1CCCN(Cc2ccc(-c3ccc(-c4nc5ccccc5[nH]4)cc3)cc2)C1 (stereo not drawn) [TCMDC-133829],-32.2%
8,CCc1ccccc1NC(=O)CN1CCN(c2ncnc3scc(-c4ccc(F)cc4)c23)CC1 [TCMDC-125248],-17.47%
9,Cc1cccc(-c2ccc(CNC3CCN(CC4Cn5c(=O)ccc6ccc(F)c4c65)CC3)cn2)c1 (stereo not drawn) [TCMDC-134413],-59.7%
10,COc1cccc(CN2CCCC(COC(c3ccc(F)cc3)c3ccc(F)cc3)C2)c1O (stereo not drawn) [TCMDC-136038],-18.09%
11,Cl.Oc1ccccc1Nc1nc(NCc2ccco2)c2ccccc2n1 [TCMDC-124544],-81.25%
12,CCCCOc1cc(C)nc2ccc(NC(=O)COCC(=O)Nc3ccc4nc(C)cc(OCCCC)c4c3)cc12 [TCMDC-140149],-34.05%
13,Oc1ccccc1CNCc1ccc(-c2cnc(N3CCCC(c4ccccc4)C3)nc2)cc1 (stereo not drawn) [TCMDC-133768],-9.076%
14,COc1cccc(Nc2nc(C)cc(NCc3ccc(-n4ccnc4)cc3)n2)c1 [TCMDC-133450],43.61%
15,Oc1ccc2ccccc2c1CNCC1CCCCC1 [TCMDC-137608],2.485%
16,CCOC(=O)c1ccc(-n2c(C)cc(C=C3SC(=Nc4ccccc4)N(C4CCCC4)C3=O)c2C)cc1 [TCMDC-125697],-3.505%
17,COCCN(C)CCCOc1cc2c(cc1OC)ncn2-c1cc(OCc2ccccc2C(F)(F)F)c(C(N)=O)s1 [TCMDC-135214],33.23%
18,CN1CCN(c2ccc3nccc(CCN4CCC(NCc5ccc6c(n5)NC(=O)CO6)CC4)c3n2)CC1 [TCMDC-141580],8.776%
19,COc1cc(OC)cc(-c2nc3c(C#N)c(OCCN(C)C)ccc3[nH]2)c1 [TCMDC-133764],10.97%
20,CCCCCCCCCn1c(NCc2cc(Cl)ccc2O)nc2ccccc21 [TCMDC-123817],-10.34%
21,COc1cccc(C2CCN(CCN3CCC(NC(=O)c4ccc(-c5ccc(Cl)cc5)cc4)CC3)CC2)c1 [TCMDC-138833],-13.87%
22,O=C(NC1CC1)c1cnc(N2CCC(COc3cccc(F)c3)CC2)c(Cl)c1 [TCMDC-134030],7.356%
23,CN(C)CCOc1ccc(NC(=O)Nc2ccnc3c(Br)cccc23)cc1Cl [TCMDC-140325],18.67%
